Values without a mark were called inactive.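 How the source made its calls: active means viability loss from added drug above about 55%, and viability with drug at most 40%, in both replicates (limit read from the data, passing the limit was not always enough); inconclusive means both conditions met in only one replicate; inactive means neither replicate meets both conditions.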
assay: reversal of MRP1-mediated doxorubicin resistance, pilot screen, H69AR cells, doxorubicin co-treatment (AID 601); conditions: H69AR cells + 2 uM doxorubicin, CellTiter-Glo, 72 h; at 10 µM; active compounds read high

Row | SMILES | differential viability (reversal) [%]
1 | COC(=O)c1cnn2c(C(F)(F)F)cc(-c3ccco3)nc12 | -11.7
2 | CCOC(=O)c1ccc(NC(=O)CCc2nc(-c3cccc(C)c3)no2)cc1 | -12.8
3 | COc1ccccc1C(=O)N1CCN=C1SCc1cccnc1 | 11.6
4 | c1cncc(-c2nnc3sc(-c4ccco4)nn23)c1 | -6.86
5 | CC1CN(c2nc(-c3ccccc3)nc3ccccc23)CC(C)O1 (stereo not given) | 4.54
6 | O=C(NC1CCN(Cc2nnnn2CCc2ccccc2)CC1)c1ccccc1F | -11.7
7 | O=S(=O)(c1ccc(OCC(O)CN2CCC(Cc3ccccc3)CC2)cc1)N1CCOCC1 (stereo not given) | -9.48
8 | COc1ccc(C2N(C(=O)c3ccccc3)CCN2C(=O)c2ccccc2)cc1 | 2.48
9 | CCSC1=NCN(CCCC(=O)O)CN1 | -1.83
10 | O=C(CCOc1ccccc1)NCc1ccccc1 | -0.41
11 | CCOC(=O)c1ccccc1NC(=O)c1cc2sccc2n1C | 3.9
12 | C=CCn1c(SCC(=O)NC23CC4CC(CC(C4)C2)C3)nc(O)cc1=O | 0.68
13 | O=C(OCc1ccc2c(c1)OCO2)c1ccc(S(=O)(=O)N2CCCCC2)cc1 | 0.615
14 | COC(=O)N1CC(c2ccccc2)CC1=O (stereo not given) | 15.1
15 | COc1ccc(C2=Nn3c(nnc3-c3ccccc3)SC2)cc1OC | 2.4
16 | CCOc1ccc(Cl)cc1S(=O)(=O)N1CCCC1 | -5.74
17 | Cn1c(SCCN2CCCCC2)nnc1-c1ccccc1Br | 9.74
18 | O=C(COc1ccccc1)N1CCN(C(=O)c2cccc(F)c2)CC1 | 13.9
19 | COc1ccc(CN2CC(C(=O)NCCCOC(C)C)CC2=O)cc1 (stereo not given) | 3.83
20 | COC(=O)CSc1nc(C)c(C(C)=O)cc1C#N | 9.68

Row | SMILES | differential viability (reversal) [%]
21 | Cn1c(=O)c2c(nc(Br)n2CCSc2ncccn2)n(C)c1=O | 21.7
22 | O=C(NCC(c1cccnc1)N1CCOCC1)c1cccs1 (stereo not given) | -0.595
23 | O=C(CSc1nnnn1-c1ccc(Cl)cc1)NC(=O)Nc1ccc2c(c1)OCCO2 | 0.67
24 | Cc1nc2sc(C(c3ccco3)N3CCN(c4ccccc4F)CC3)c(O)n2n1 (stereo not given) | 7.17
25 | CC1CCCCC1NC(=O)CN1CCN(Cc2ccccc2Cl)C1=O (stereo not given) | 11.9
26 | COc1ccc(-n2c(=O)[nH]cc(C(=O)Nc3ccc(NC(C)=O)cc3)c2=O)cc1 | 0.385
27 | CCN(CC)CCN1C(=O)C(=O)/C(=C(/O)c2c(C)[nH]c(C(=O)OC)c2C)C1c1ccco1 (stereo not given) | -3.21
28 | Cc1nc(N2CCc3ccccc32)[nH]c(=O)c1CCC(C)C | 9.09
29 | C=COC(=O)CSc1snc(SCC(=O)OC)c1C#N | 3.02
30 | COc1ccc2[nH]c(=O)c(CN(C(=O)c3ccncc3)C(C)C)cc2c1 | 4.29
31 | Cc1ccc2cc3cc(C(=O)N4CC(C)CC(C)C4)oc3nc2c1 (stereo not given) | 3.71
32 | O=C(C1CCN(c2nnnn2-c2ccccc2)CC1)N1CCN(c2ccccc2)CC1 | 1.51
33 | CCCCSCCCNC(=O)CS(=O)Cc1nc(-c2cccc(C)c2)oc1C (stereo not given) | -3.76
34 | Cc1cc(C)n(-c2nnc(C)n2/N=C/c2ccccc2F)n1 | 13.3
35 | O=C(O)c1cc(-c2ccccc2Cl)n[nH]1 | 1.79
36 | O=C1c2ccccc2C(=O)N1CC(O)Cn1nnc2ccccc21 (stereo not given) | 4.44
37 | COCCN(C(=O)CCC(=O)Nc1ccccn1)C(C(=O)NC1CCCC1)c1ccc(OC)cc1 (stereo not given) | 14.3
38 | CCOC(=O)c1ccccc1NC(=O)COC(=O)C1=COCCO1 | -13.3
39 | Cc1ccc(-c2cc(C(=O)O)n[nH]2)o1 | -1.46
40 | Cn1c(=O)c2c(nc(SCCCO)n2Cc2ccccc2Cl)n(C)c1=O | 51.5
